Results on 39 sequences are retold here after paper PMC10812921, “Transcriptional Coactivator BOB1 (OBF1, OCA-B) Modulates the Specificity of DNA Recognition by the POU-Domain Factors OCT1 and OCT2 in a Monomeric Configuration”.

One assay has as its target T1, POU2 (OCT2 POU domain) (human, UniProt P09086 175-386).
T1 sequence: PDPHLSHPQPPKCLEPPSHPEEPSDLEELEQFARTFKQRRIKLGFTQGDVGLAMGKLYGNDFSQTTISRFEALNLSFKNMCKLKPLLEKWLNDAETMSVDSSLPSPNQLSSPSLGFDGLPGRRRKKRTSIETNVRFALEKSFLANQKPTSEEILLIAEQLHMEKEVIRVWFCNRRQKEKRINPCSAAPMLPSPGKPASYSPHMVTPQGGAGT
Kind of assay: EMSA-SELEX-seq; no BOB1; 20 mM Tris-HCl pH 7.6, 140 mM NaCl, 10% glycerol, 0.5 mM EDTA, 0.05% Triton X-100, 0.1 mg/mL BSA, 0.1 mg/mL poly(dI-dC), 5 mM DTT, room temperature, 20 min; high values mean tight binding. The note with it: protein: recombinant; dsDNA, one strand shown. Put shortly:
(§1)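 After expression in E. coli BL21, tagged POU-domain proteins were purified under denaturing conditions and then renatured. Each binding reaction held 30 ng protein and 300 ng of a PCR-amplified double-stranded random 35-nt library in 20 μL Tris–HCl pH 7.6 binding buffer, with or without 28 ng coactivator protein, for 20 min at RT. Bands holding complexes were cut from native 6% PAGE, eluted and PCR-amplified across four rounds, and the output was Illumina-sequenced. The value given for binding preference is the share, in percent, of sequenced 8-mers fitting a motif pattern.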
Background: A gel shift assay detects complexes by their altered migration in electrophoresis.
With AAAGCAAT, the binding signal is 0.0455 % of ANNNNAAN 8-mers.
Still for that read-out and setting: the same measure for ATGTCAAT: 0.0869 % of ANNNNAAN 8-mers; for ATCCTAAA: 0.0328 % of ANNNNAAN 8-mers.
On to AAAATAAA, for which the binding signal is 0.16 % of ANNNNAAN 8-mers.
On to ACCAGAAT, for which the binding signal was 0.0437 % of ANNNNAAN 8-mers.
Take ATAGAAAT: the binding signal is 0.0961 % of ANNNNAAN 8-mers.
Consider AACCTAAG, for which the binding signal was 0.0213 % of ANNNNAAN 8-mers.
On the same count and under the same terms, under AGAGTAAA stands 0.0386 % of ANNNNAAN 8-mers; under AGCCAAAC, 0.0196 % of ANNNNAAN 8-mers.
Consider AGCCAAAG, for which the binding signal was 0.0219 % of ANNNNAAN 8-mers.
In the case of AAGGCAAT, the binding signal is 0.0489 % of ANNNNAAN 8-mers.
For the sequence AAGCCAAA, the binding signal is 0.0414 % of ANNNNAAN 8-mers.
With ATAGTAAT, the binding signal is 0.148 % of ANNNNAAN 8-mers.
Turning to ACGGCAAC, the binding signal is 0.0109 % of ANNNNAAN 8-mers.
With AGAAAAAC, the binding signal was 0.0368 % of ANNNNAAN 8-mers.
With ACCCAAAG, the binding signal is 0.0184 % of ANNNNAAN 8-mers.
The same measure, in the same setting: under ACAATAAA stands 0.0495 % of ANNNNAAN 8-mers; under ATGACAAG, 0.0351 % of ANNNNAAN 8-mers.
In the case of ACTGCAAA, the binding signal is 0.0397 % of ANNNNAAN 8-mers.
Regarding ATACCAAA, the binding signal is 0.0541 % of ANNNNAAN 8-mers.
In the case of ACCACAAA, the binding signal is 0.0196 % of ANNNNAAN 8-mers.
Turning to AGTTGAAG, the binding signal was 0.0316 % of ANNNNAAN 8-mers.
Consider AACCAAAA, for which the binding signal was 0.0449 % of ANNNNAAN 8-mers.
The same measure, in the same setting: the same measure for ATGTGAAC: 0.0386 % of ANNNNAAN 8-mers; for AGCCGAAC: 0.0161 % of ANNNNAAN 8-mers.
The same measure, in the same setting: the same measure for ACTAAAAA: 0.0409 % of ANNNNAAN 8-mers; for ACGATAAA: 0.0432 % of ANNNNAAN 8-mers; for AGCTTAAA: 0.0437 % of ANNNNAAN 8-mers.
With AAGCTAAA, the binding signal is 0.0449 % of ANNNNAAN 8-mers.
On to AGCAGAAC, for which the binding signal is 0.0299 % of ANNNNAAN 8-mers.
Still for that read-out and setting: under AGCTCAAT stands 0.0316 % of ANNNNAAN 8-mers; under AGCAGAAG, 0.0207 % of ANNNNAAN 8-mers; under AGCACAAG, 0.0196 % of ANNNNAAN 8-mers.
As for ACCGCAAT, the binding signal is 0.019 % of ANNNNAAN 8-mers.
The same measure, in the same setting: the same measure for AAAAAAAT: 0.12 % of ANNNNAAN 8-mers; for AAGTCAAC: 0.0236 % of ANNNNAAN 8-mers.
Take AGGATAAC: the binding signal was 0.0437 % of ANNNNAAN 8-mers.
As to ATCGAAAG, the binding signal was 0.0288 % of ANNNNAAN 8-mers.
ACGTGAAG: the binding signal was 0.0282 % of ANNNNAAN 8-mers.

A further assay has as its target POU1 (OCT1 POU domain);BOB1 (OBF1, OCA-B) (human;human, UniProt P14859;Q16633 260-458;1-256, |). Nature of the assay: EMSA-SELEX-seq; with BOB1 (ternary complex band); 20 mM Tris-HCl pH 7.6, 140 mM NaCl, 10% glycerol, 0.5 mM EDTA, 0.05% Triton X-100, 0.1 mg/mL BSA, 0.1 mg/mL poly(dI-dC), 5 mM DTT, room temperature, 20 min; high values mean tight binding. The note with it: protein: recombinant;recombinant; copies: 1;1; dsDNA, one strand shown. The gist of the method:
as §1
Take AAAGCAAT: the binding signal is 0.0652 % of ANNNNAAN 8-mers.
ATGTCAAT: the binding signal is 0.0722 % of ANNNNAAN 8-mers.
Regarding ATCCTAAA, the binding signal is 0.0285 % of ANNNNAAN 8-mers.
As to AAAATAAA, the binding signal is 0.148 % of ANNNNAAN 8-mers.
Take ACCAGAAT: the binding signal was 0.0293 % of ANNNNAAN 8-mers.
On to ATAGAAAT, for which the binding signal was 0.0878 % of ANNNNAAN 8-mers.
Take AACCTAAG: the binding signal is 0.018 % of ANNNNAAN 8-mers.
As for AGAGTAAA, the binding signal was 0.0605 % of ANNNNAAN 8-mers.
In the case of AGCCAAAC, the binding signal was 0.0261 % of ANNNNAAN 8-mers.
Same read-out and setting: under AGCCAAAG stands 0.0363 % of ANNNNAAN 8-mers; under AAGGCAAT, 0.057 % of ANNNNAAN 8-mers; under AAGCCAAA, 0.0464 % of ANNNNAAN 8-mers.
Consider ATAGTAAT, for which the binding signal is 0.0702 % of ANNNNAAN 8-mers.
For the sequence ACGGCAAC, the binding signal is 0.0152 % of ANNNNAAN 8-mers.
For the sequence AGAAAAAC, the binding signal is 0.0519 % of ANNNNAAN 8-mers.
Take ACCCAAAG: the binding signal was 0.0203 % of ANNNNAAN 8-mers.
Regarding ACAATAAA, the binding signal was 0.0453 % of ANNNNAAN 8-mers.
As for ATGACAAG, the binding signal is 0.0336 % of ANNNNAAN 8-mers.
As to ACTGCAAA, the binding signal was 0.0535 % of ANNNNAAN 8-mers.
For ATACCAAA, the binding signal was 0.041 % of ANNNNAAN 8-mers.
In the case of ACCACAAA, the binding signal is 0.014 % of ANNNNAAN 8-mers.
Regarding AGTTGAAG, the binding signal was 0.0398 % of ANNNNAAN 8-mers.
In the case of AACCAAAA, the binding signal is 0.0753 % of ANNNNAAN 8-mers.
As for ATGTGAAC, the binding signal was 0.0367 % of ANNNNAAN 8-mers.
Turning to AGCCGAAC, the binding signal is 0.016 % of ANNNNAAN 8-mers.
Regarding ACTAAAAA, the binding signal was 0.0468 % of ANNNNAAN 8-mers.
ACGATAAA: the binding signal was 0.0324 % of ANNNNAAN 8-mers.
For AGCTTAAA, the binding signal was 0.0258 % of ANNNNAAN 8-mers.
As to AAGCTAAA, the binding signal is 0.0453 % of ANNNNAAN 8-mers.
Take AGCAGAAC: the binding signal was 0.0211 % of ANNNNAAN 8-mers.
In the case of AGCTCAAT, the binding signal was 0.0261 % of ANNNNAAN 8-mers.
For the sequence AGCAGAAG, the binding signal is 0.0308 % of ANNNNAAN 8-mers.
AGCACAAG: the binding signal was 0.0183 % of ANNNNAAN 8-mers.
The same measure, in the same setting: under ACCGCAAT stands 0.0199 % of ANNNNAAN 8-mers.
Same read-out and setting: the same measure for AAAAAAAT: 0.152 % of ANNNNAAN 8-mers; for AAGTCAAC: 0.0308 % of ANNNNAAN 8-mers; for AGGATAAC: 0.0293 % of ANNNNAAN 8-mers.
Turning to ATCGAAAG, the binding signal is 0.0379 % of ANNNNAAN 8-mers.
As to ACGTGAAG, the binding signal is 0.0258 % of ANNNNAAN 8-mers.

The target of a further assay is T2, POU2 (OCT2 POU domain);BOB1 (OBF1, OCA-B) (human;human, UniProt P09086;Q16633 175-386;1-256, |).
T2 sequence 1: T1 sequence
T2 sequence 2: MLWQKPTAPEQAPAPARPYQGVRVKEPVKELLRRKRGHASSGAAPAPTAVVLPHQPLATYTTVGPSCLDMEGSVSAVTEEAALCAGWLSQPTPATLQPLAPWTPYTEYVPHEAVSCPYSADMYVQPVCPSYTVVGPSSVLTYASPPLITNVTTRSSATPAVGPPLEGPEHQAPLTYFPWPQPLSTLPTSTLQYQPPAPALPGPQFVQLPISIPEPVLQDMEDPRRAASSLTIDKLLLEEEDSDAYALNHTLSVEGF
The assay is described as above. The note with it: protein: recombinant;recombinant; copies: 1;1; dsDNA, one strand shown. Put shortly: as §1
AAAGCAAT: the binding signal was 0.0371 % of ANNNNAAN 8-mers.
On the same count and under the same terms, the same measure for ATGTCAAT: 0.0743 % of ANNNNAAN 8-mers; for ATCCTAAA: 0.0421 % of ANNNNAAN 8-mers; for AAAATAAA: 0.105 % of ANNNNAAN 8-mers.
In the case of ACCAGAAT, the binding signal is 0.0363 % of ANNNNAAN 8-mers.
Consider ATAGAAAT, for which the binding signal is 0.0892 % of ANNNNAAN 8-mers.
As to AACCTAAG, the binding signal is 0.0173 % of ANNNNAAN 8-mers.
Turning to AGAGTAAA, the binding signal was 0.0512 % of ANNNNAAN 8-mers.
Turning to AGCCAAAC, the binding signal is 0.0182 % of ANNNNAAN 8-mers.
Turning to AGCCAAAG, the binding signal was 0.019 % of ANNNNAAN 8-mers.
Regarding AAGGCAAT, the binding signal was 0.0495 % of ANNNNAAN 8-mers.
As to AAGCCAAA, the binding signal is 0.0256 % of ANNNNAAN 8-mers.
Consider ATAGTAAT, for which the binding signal is 0.0867 % of ANNNNAAN 8-mers.
Regarding ACGGCAAC, the binding signal is 0.0124 % of ANNNNAAN 8-mers.
Consider AGAAAAAC, for which the binding signal is 0.0396 % of ANNNNAAN 8-mers.
Take ACCCAAAG: the binding signal is 0.0206 % of ANNNNAAN 8-mers.
For ACAATAAA, the binding signal is 0.0396 % of ANNNNAAN 8-mers.
The same measure, in the same setting: the same measure for ATGACAAG: 0.0289 % of ANNNNAAN 8-mers; for ACTGCAAA: 0.0264 % of ANNNNAAN 8-mers; for ATACCAAA: 0.038 % of ANNNNAAN 8-mers.
Still for that read-out and setting: the same measure for ACCACAAA: 0.0198 % of ANNNNAAN 8-mers.
In the case of AGTTGAAG, the binding signal is 0.0338 % of ANNNNAAN 8-mers.
As for AACCAAAA, the binding signal is 0.0388 % of ANNNNAAN 8-mers.
With ATGTGAAC, the binding signal was 0.0388 % of ANNNNAAN 8-mers.
Turning to AGCCGAAC, the binding signal is 0.014 % of ANNNNAAN 8-mers.
Regarding ACTAAAAA, the binding signal was 0.0388 % of ANNNNAAN 8-mers.
As to ACGATAAA, the binding signal is 0.0487 % of ANNNNAAN 8-mers.
For the sequence AGCTTAAA, the binding signal is 0.0421 % of ANNNNAAN 8-mers.
With AAGCTAAA, the binding signal is 0.0347 % of ANNNNAAN 8-mers.
Consider AGCAGAAC, for which the binding signal is 0.014 % of ANNNNAAN 8-mers.
As to AGCTCAAT, the binding signal was 0.0223 % of ANNNNAAN 8-mers.
On the same count and under the same terms, under AGCAGAAG stands 0.0264 % of ANNNNAAN 8-mers.
Still for that read-out and setting: under AGCACAAG stands 0.0124 % of ANNNNAAN 8-mers; under ACCGCAAT, 0.0264 % of ANNNNAAN 8-mers; under AAAAAAAT, 0.12 % of ANNNNAAN 8-mers.
Regarding AAGTCAAC, the binding signal is 0.0272 % of ANNNNAAN 8-mers.
Turning to AGGATAAC, the binding signal was 0.0355 % of ANNNNAAN 8-mers.
Regarding ATCGAAAG, the binding signal was 0.0272 % of ANNNNAAN 8-mers.
Consider ACGTGAAG, for which the binding signal was 0.0305 % of ANNNNAAN 8-mers.
